Laboratory results from the supplement of paper PMC8728848.
Only a selection was taken, and the strongest signals are over-represented in it overall.

How the values were obtained:
Assay in all cases: glycan array binding signal (z-score within array); higher = stronger binding
Details in all cases: glycan notation: IUPAC condensed, linker removed
[1] = target: GalNAc(b1-4)GlcNAc(b1-2)Man(a1-3)[GalNAc(b1-4)GlcNAc(b1-2)Man(a1-6)]Man(b1-4)GlcNAc(b1-4)GlcNAc
In short: (§1)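 Arrays were curated from the Consortium for Functional Glycomics database, 3228 in total, and kept only where the protein sequence was available. Binding is expressed as a within-array Z-score. This score was averaged across arrays of the same protein sequence at different concentrations or buffers and across linkers, and negative values can be read as non-binding.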

[2] = target: GlcNAc(b1-2)Man(a1-3)[GlcNAc(b1-4)][GlcNAc(b1-2)Man(a1-6)]Man(b1-4)GlcNAc(b1-4)GlcNAc
In short: as §1

[3] = target: GlcNAc(b1-3)Gal(b1-4)Glc
In short: as §1

[4] = target: GlcNAc(b1-3)Gal(b1-4)GlcNAc
In short: as §1

[5] = target: GlcNAc(b1-3)Gal(b1-4)GlcNAc(b1-2)Man(a1-3)[GlcNAc(b1-3)Gal(b1-4)GlcNAc(b1-2)Man(a1-6)]Man(b1-4)GlcNAc(b1-4)GlcNAc
In short: as §1

[6] = target: GlcNAc(b1-3)Gal(b1-4)GlcNAc(b1-3)Gal(b1-4)GlcNAc(b1-2)Man(a1-3)[GlcNAc(b1-3)Gal(b1-4)GlcNAc(b1-3)Gal(b1-4)GlcNAc(b1-2)Man(a1-6)]Man(b1-4)GlcNAc(b1-4)GlcNAc
In short: as §1

[7] = target: GlcNAc(b1-3)Gal(b1-4)GlcNAc(b1-6)[GlcNAc(b1-3)Gal(b1-3)]GalNAc
In short: as §1

[8] = target: Man(a1-2)Man(a1-3)[Man(a1-2)Man(a1-6)]Man(a1-6)[Man(a1-2)Man(a1-2)Man(a1-3)]Man
In short: as §1

[9] = target: Man(a1-3)[Man(a1-6)]Man(b1-4)GlcNAc(b1-4)[Fuc(a1-6)]GlcNAc
In short: as §1

[10] = target: Neu5Ac(a2-3)Gal(b1-3)GlcNAc(b1-2)[Neu5Ac(a2-3)Gal(b1-3)GlcNAc(b1-4)]Man(a1-6)[Neu5Ac(a2-3)Gal(b1-3)GlcNAc(b1-2)Man(a1-3)]Man(b1-4)GlcNAc(b1-4)GlcNAc
In short: as §1

[11] = target: Neu5Ac(a2-3)Gal(b1-4)GlcNAc(b1-2)Man
In short: as §1

[12] = target: Neu5Ac(a2-3)Gal(b1-4)GlcNAc(b1-3)Gal(b1-4)GlcNAc(b1-2)Man(a1-3)[Neu5Ac(a2-3)Gal(b1-4)GlcNAc(b1-3)Gal(b1-4)GlcNAc(b1-2)Man(a1-6)]Man(b1-4)GlcNAc(b1-4)GlcNAc
In short: as §1

[13] = target: Neu5Ac(a2-3)Gal(b1-4)GlcNAc(b1-3)Gal(b1-4)GlcNAc(b1-3)[Neu5Ac(a2-3)Gal(b1-4)GlcNAc(b1-3)Gal(b1-4)GlcNAc(b1-6)]GalNAc
In short: as §1

[14] = target: Neu5Ac(a2-3)Gal(b1-4)[Fuc(a1-3)]GlcNAc(b1-2)Man
In short: as §1

[15] = target: Neu5Ac(a2-6)Gal(b1-4)GlcNAc(b1-2)Man(a1-3)[GlcNAc(b1-2)Man(a1-6)]Man(b1-4)GlcNAc(b1-4)GlcNAc
In short: as §1

[16] = target: Neu5Ac(a2-6)Gal(b1-4)GlcNAc(b1-2)Man(a1-6)Man(b1-4)GlcNAc(b1-4)GlcNAc
In short: as §1

[17] = target: Neu5Ac(a2-6)Gal(b1-4)GlcNAc(b1-3)Gal(b1-4)GlcNAc(b1-2)Man(a1-3)[Neu5Ac(a2-6)Gal(b1-4)GlcNAc(b1-3)Gal(b1-4)GlcNAc(b1-2)Man(a1-6)]GalNAc
In short: as §1

[18] = target: Neu5Ac(a2-6)Gal(b1-4)GlcNAc(b1-3)Gal(b1-4)GlcNAc(b1-3)[Neu5Ac(a2-6)Gal(b1-4)GlcNAc(b1-3)Gal(b1-4)GlcNAc(b1-6)]GalNAc
In short: as §1

[19] = target: Neu5Ac(a2-6)Gal(b1-4)GlcNAc(b1-3)Gal(b1-4)[Fuc(a1-3)]GlcNAc(b1-3)Gal(b1-4)[Fuc(a1-3)]GlcNAc
In short: as §1

[20] = target: Neu5Ac(a2-6)GalNAc
In short: as §1

[21] = target: Neu5Ac(a2-6)GalNAc(b1-4)GlcNAc6S
In short: as §1

[22] = target: Neu5Ac(a2-8)Neu5Ac(a2-3)Gal(b1-4)Glc
In short: as §1

[23] = target: Neu5Ac(a2-8)Neu5Ac(a2-8)Neu5Ac(a2-8)Neu5Ac(a2-3)[GalNAc(b1-4)]Gal(b1-4)Glc
In short: as §1

[24] = target: Neu5Ac(b2-6)GalNAc
In short: as §1

[25] = target: Neu5Ac9Ac(a2-3)Gal(b1-3)GlcNAc
In short: as §1

[26] = target: Neu5Gc(a2-6)Gal(b1-4)GlcNAc
In short: as §1

[27] = target: Neu5Gc(a2-6)GalNAc
In short: as §1

[28] = target: Neu5Gc(a2-8)Neu5Gc(a2-3)Gal(b1-4)GlcNAc
In short: as §1

B1: Aap lectin (Staphylococcus epidermidis) (protein)
chain: VNLNYSSPFMSLLSMPADSSSNNTKNTIDIPPTTVKGRDNYDFYGRVDIESNPTDLNATNLTRYNYGQPPGTTTAGAVQFKNQVSFDKDFDFNIRVANNRQSNTTGADGWGFMFSKKDGDDFLKNGGILREKGTPSAAGFRIDTGYYNNDPLDKIQKQAGQGYRGYGTFVKNDSQGNTSKVGSGTPSTDFLNYADNTTNDLDGKFHGQKLNNVNLKYNASNQTFTATYAGKTWTATLSELGLSPTDSYNFLVTSS
Which “glycan array binding signal (z-score)” value [1] does the source give for B1 here?
Its value is 3.29.

And the “glycan array binding signal (z-score)” value [2]?
The value was -0.698.

And the “glycan array binding signal (z-score)” value [3]?
Its value is 0.941.

And the “glycan array binding signal (z-score)” value [4]?
Its value is -0.278.

And the “glycan array binding signal (z-score)” value [5]?
Its value is 0.543.

And the “glycan array binding signal (z-score)” value [6]?
The value was 3.83.

And the “glycan array binding signal (z-score)” value [7]?
Its value is -0.968.

What about the “glycan array binding signal (z-score)” value [8] of the same binder?
Its value is -0.858.

And the “glycan array binding signal (z-score)” value [9]?
The value was -0.887.

What about the “glycan array binding signal (z-score)” value [10] of the same binder?
The value was -0.885.

And the “glycan array binding signal (z-score)” value [11]?
The value was -0.335.

What about the “glycan array binding signal (z-score)” value [12] of the same binder?
Its value is -0.87.

What about the “glycan array binding signal (z-score)” value [13] of the same binder?
Its value is -0.88.

What about the “glycan array binding signal (z-score)” value [14] of the same binder?
The value was -0.708.

What about the “glycan array binding signal (z-score)” value [15] of the same binder?
The value was -0.88.

What about the “glycan array binding signal (z-score)” value [16] of the same binder?
Its value is -0.806.

What about the “glycan array binding signal (z-score)” value [17] of the same binder?
The value was -0.905.

What about the “glycan array binding signal (z-score)” value [18] of the same binder?
Its value is 2.93.

And the “glycan array binding signal (z-score)” value [19]?
Its value is -0.333.

What about the “glycan array binding signal (z-score)” value [20] of the same binder?
The value was -0.816.

What about the “glycan array binding signal (z-score)” value [21] of the same binder?
Its value is -1.16.

And the “glycan array binding signal (z-score)” value [22]?
Its value is -0.83.

What about the “glycan array binding signal (z-score)” value [23] of the same binder?
The value was -0.444.

What about the “glycan array binding signal (z-score)” value [24] of the same binder?
Its value is -0.527.

What about the “glycan array binding signal (z-score)” value [25] of the same binder?
The value was 0.704.

And the “glycan array binding signal (z-score)” value [26]?
The value was -0.275.

What about the “glycan array binding signal (z-score)” value [27] of the same binder?
Its value is -0.523.

And the “glycan array binding signal (z-score)” value [28]?
Its value is 1.51.
